This note sets out measurements from PubChem BioAssay AID493247 (Broad Institute, 2011).

Potency and affinity values are given separately. Inconclusive results are not listed. Values without a mark were called inactive.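 Rule for the calls: active = falling luminescence with a fitted half-effect concentration at most ten times the top dose in every repeat; inconclusive = repeats disagree, poor fit, or flat moderate signal drop; inactive = the rest.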

The assay can be described thus: NIH/3T3 cell viability loss – mouse embryonic fibroblasts, dry powder, set 2, cytotoxicity control, dose response (AID 493247). As to conditions: NIH/3T3 cytotoxicity, CellTiter-Glo ATP luminescence, 90 h; series mostly up to 19.5 µM; activity change, negative = cytotoxic: at the top concentration. Background: ATP-based viability assays read luminescence as a measure of living cells.
Take `COc1cc(CN2CCC(C(=O)NC(C)c3ccc(OC)c(OC)c3)CC2)cc(OC)c1` (stereo unspecified): the “activity change, negative = cytotoxic” value is -5.63%.

`CCNC(=O)C1CCCN(C(=O)c2cc(OC)c(OC)c(OC)c2)CC1` (stereo unspecified): the “activity change, negative = cytotoxic” value is 3.32%.

With `CCCNC(=O)C1(C)CCCN(C(=O)Cc2ccc(OC)c(OC)c2)C1` (stereo unspecified), the “activity change, negative = cytotoxic” value is 3.6%.

As to `CCNC(=O)C1(C)CCCN(C(=O)Cc2ccc(OC)c(OC)c2)C1` (stereo unspecified), the “activity change, negative = cytotoxic” value is -10.4%.

For the compound `COc1ccc(CCNC(=O)C2CCCCC2)cc1OC`, the “activity change, negative = cytotoxic” value was 12.5%.

With `O=C(CNC(=O)c1ccco1)N/N=C/c1ccc([N+](=O)[O-])o1`, the “activity change, negative = cytotoxic” value was 2.12%.

On to `CCNC(=O)C1(C)CCN(C(=O)c2ccc(OC)c(OC)c2)C1` (stereo unspecified), for which the “activity change, negative = cytotoxic” value was 8.84%.

Regarding `CCCNC(=O)C1(C)CCCN(C(=O)c2ccc(OC(F)F)cc2)C1` (stereo unspecified), the “activity change, negative = cytotoxic” value is -13.5%.

Regarding `COc1ccc(CCN2CC(C(=O)NCc3ccc(F)cc3)CC2=O)cc1OC` (stereo unspecified), the “activity change, negative = cytotoxic” value was 11.9%.

With `CCNC(=O)C1(C)CCCN(Cc2cccc(Oc3ccccc3)c2)C1` (stereo unspecified), the “activity change, negative = cytotoxic” value was -2.58%.

Regarding `CN(Cc1ccccc1)C(=O)C1CCCN(Cc2ccccc2)C1` (stereo unspecified), the “activity change, negative = cytotoxic” value was -26.8%.

With `COc1ccc(CCN(C)C(=O)C2CCCN(Cc3ccccc3C)C2)cc1OC` (stereo unspecified), the “activity change, negative = cytotoxic” value was 3.81%.

As for `COCCNC(=O)C1(C)CCCN(C(=O)c2cc(OC)c(OC)c(OC)c2)C1` (stereo unspecified), the “activity change, negative = cytotoxic” value was -5.22%.

In the case of `COc1ccc(CN2CCCC(C(=O)N3CCCC3)C2)c(OC)c1OC` (stereo unspecified), the “activity change, negative = cytotoxic” value was 3.82%.

Consider `CCCNC(=O)C1(C)CCN(C(=O)Cc2ccc(OC)c(OC)c2)C1` (stereo unspecified), for which the “activity change, negative = cytotoxic” value is 3.33%.

Regarding `COc1cc2c(cc1OC)C(C)N(CCC(N)=O)CC2` (stereo unspecified), the “activity change, negative = cytotoxic” value was 2.04%.
